DT40 TDP1 CPT – qHTS for Inhibitors of human tyrosyl-DNA phosphodiesterase 1 (TDP1): qHTS in cells in presence of CPT; chicken DT40 Tdp1-/-;hTDP1 cells + 20 nM CPT, ATP luminescence, 48 h; Potency, µM (highest dose often 46.2 µM), for the others: at the top dose activity change, negative = growth inhibition, most hits filed as inhibitors; actives 12% (n = 420,000); AID 686979, 2013; note: potency is the fitted concentration of half-maximal effect; nearly all actives have a fitted effect of over 55% in size
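Chicken DT40 Tdp1-/- cells stably complemented with human TDP1 were seeded at 400 cells/well in medium containing 20 nM camptothecin, exposed to pin-transferred compounds, and grown at 37 °C for at least 48 hr. Viability was read as ATP luminescence.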
TDP1 cell noCPT – qHTS for Inhibitors of human tyrosyl-DNA phosphodiesterase 1 (TDP1): qHTS in cells in absence of CPT. DT40 Tdp1-/- hTDP1 cells, no CPT, ATP luminescence, 48 h. actives 15% (n = 420,000). Potency, µM (highest dose often 46.2 µM), for inactives: top-dose activity change, negative = growth inhibition, hits mostly inhibitors; note: potency is the fitted concentration of half-maximal effect; nearly all actives have a fitted effect of over 55% in size
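Readout: luminescence from CellTiter-Glo after 30 min in the dark at RT. Cells: DT40 Tdp1-/- with stable hTDP1, 400/well. Exposure: compounds alone, ≥48 hr, 37 °C.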
IL-1B inflam inh – qHTS for Inhibitors of Inflammasome Signaling: IL-1-beta AlphaLISA Primary Screen | THP-1 LPS/ATP IL-1B secretion, AlphaLISA, 16 h; active compounds read low | activity change, % at 57.5 µM | actives 4.7% (n = 360,000); in the data active = activity change below about -50%; inconclusive = mostly about -30% to -49%
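THP-1 cells pretreated 1 hr with compounds (up to 57.5 uM final), then stimulated with LPS (250 ng/mL final) plus ATP (1.25 mM final); secreted IL-1B measured by AlphaLISA after 16 hr, decreased signal indicating inhibition.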
HT1080 IDH1KD tx – qHTS for induction of synthetic lethality in tumor cells producing 2HG: qHTS for the HT-1080-IDH1KD cell line. HT-1080 IDH1 knockdown viability, ATP luminescence, 48 h. Potency, µM (doses to about 46.1 µM), for inactives: at the highest dose activity, negative = toxicity, actives largely listed as cytotoxic. actives 2% (n = 360,000);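 note: potency is the fitted concentration of half-maximal effect; 0% = DMSO wells and -100% = cell-free medium wells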
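Knockdown cells (IDH1KD HT-1080) received compounds 2 h after plating at 750 cells/well and were kept 48 h at 37 °C in 5% FBS RPMI. A CellTiter-Glo luminescence read gave % activity for curve fitting.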
HT1080NT lethal – qHTS for induction of synthetic lethality in tumor cells producing 2HG: qHTS for the HT-1080-NT fibrosarcoma cell line; AID 686970, 2013; actives 1.6% (n = 360,000); Potency, µM (titrated, usually from 46.1 µM), for inactives: at the highest dose activity, negative = less viability, actives largely listed as cytotoxic; HT-1080-NT fibrosarcoma viability, CellTiter-Glo ATP luminescence, 48 h;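 note: NT is the 2HG producing partner of a matched IDH1 knockdown line; potency is the fitted concentration of half-maximal effect; 0% = DMSO-treated cells and -100% = media-only wells without cells; nearly all actives have a fitted effect of over 55% in size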
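Viability of the 2HG-overproducing fibrosarcoma line after 48 hours of compound exposure at 37 degrees C was determined by luminescence with CellTiter-Glo, and concentration-effect curves were then fitted and categorized.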
The depositor's hits bear a star; ? = inconclusive; . = no result given; [ ] = dose if it differs, or a comment. Sampled rows, rich in hits. Any-hit rate of the full collection: about 19%. Unless noted, calls come from the whole dose curve; as a rule, active = well fitted curve in the direction sought with a large enough effect; inconclusive = small, poorly fitted or top-dose-only effect, or another doubt; inactive = no such curve, though single readings can be large; an effect the other way counts as inactive or inconclusive. Unless noted, % is set by controls: 0 for no effect and ±100 for the full control effect.

SMILES	DT40 TDP1 CPT	TDP1 cell noCPT	IL-1B inflam inh	HT1080 IDH1KD tx	HT1080NT lethal
Cc1nn(Cc2ccc(Cl)c(Cl)c2)c(C)c1NC(=O)c1cc(-c2ccc3c(c2)OCO3)on1	18µM*	21µM*	-13	?	?
Cc1ccc(CNC(=O)CSc2nnc(CNC(=O)c3ccccc3)o2)cc1	-1%	1%	-73*	0%	0%
CNC(=O)c1cc(NC(=O)N(CCC#N)CCN(C(=O)NC(Cc2ccccc2)C(=O)NC(CC(C)C)C(=O)NC)c2ccccc2)ccc1OC (stereo unspecified)	?	-39%	12	0%	3%
C[C@]12CCC(=O)C=C1CCC1C2C(O)C[C@]2(C)C1CC[C@]2(O)C(=O)COC(=O)CCC(=O)O (stereo partly specified)	4%	-7%	.	.	.
COc1ccc(C2CC(=O)Oc3cc4c(cc32)OCO4)cc1 (stereo unspecified)	3%	-10%	17	15%	10%
O=C1c2[nH]nc(-c3ccccc3O)c2C(c2cccc(Cl)c2)N1Cc1ccco1 (stereo unspecified)	?	18µM*	-12	?	?
O=C(NCC(c1ccco1)N1CCCCC1)C(c1ccccc1)c1ccccc1 (stereo unspecified)	16µM*	?	?	-6%	1%
COc1ccc(C2SCC(=O)N2c2ccc(OC)cc2)cc1 (stereo unspecified)	-14%	7%	2	-8%	-2%
CN(C)c1ccc(N=Nc2ccccc2C(=O)OCC(=O)N(C)c2ccccc2)cc1	21µM*	?	-3	1%	-1%
CCOC(=O)C1(Cc2ccccc2C)CCCN(S(=O)(=O)CC)C1 (stereo unspecified)	?	23µM*	4	7%	0%
Nc1ccc2[nH]ncc2c1	18µM*	21µM*	9	0%	25%
CCC(=O)Nc1ccc(S(=O)(=O)NCc2cccn2Cc2cccc(C)c2)cc1	21µM*	23µM*	.	.	.
Cc1ccc(NC(=O)c2ccco2)c(NC(=O)c2ccccc2)c1	-3%	6%	24	-9%	2%
COc1ccc(NC(=O)CN(c2ccccc2F)S(=O)(=O)c2ccc(C)cc2)c(OC)c1	16µM*	15µM*	51	-13%	?
O=C(NCc1ccccc1)C(c1c(F)cccc1Cl)N(C(=O)c1csnn1)C1CC1 (stereo unspecified)	?	?	-17	25%	21%
N#Cc1cccc(NC(=O)Cn2nc(Cc3ccncc3)c3ccccc3c2=O)c1	-10%	1%	.	.	.
CCCOc1ccc(C2C(C(=O)c3ccc(C)o3)=C(O)C(=O)N2Cc2ccco2)cc1 (stereo unspecified)	?	?	18	-3%	-1%
CC(C)C(=O)Nc1c(C(=O)N2CCN(c3ncccn3)CC2)oc2ccccc12	-23%	-11%	-11	1%	29%
CCN(CC)S(=O)(=O)c1ccc(C(=O)OCCN2C(=O)c3cccc4c(N5CCOCC5)ccc(c34)C2=O)cc1	?	18µM*	10	23%	24%
C/C(=N\Nc1cccc(Cl)c1)c1ccc(-n2ccnc2)cc1	?	16µM*	?	-26%	-13%
CC(C)OP(=O)(c1ccc(N(C)C)cc1)C(O)c1ccc(N(C)C)cc1 (stereo unspecified)	13%	-16%	-2	-2%	-1%
O=C(CSC1=Nc2ccccc2C2=NC(Cc3ccccc3)C(=O)N12)Nc1cccc(Cl)c1 (stereo unspecified)	16µM*	26µM*	.	.	.
Cc1cc(C)nc(SCCCNCc2ccc(Br)cc2)n1	?	21µM*	-4	-28%	?
Cc1ccccc1NC(=O)c1cccc(Cn2cc(Br)c([N+](=O)[O-])n2)c1	?	?	-2	-21%	-5%
CCN(CC)C(=O)COc1ccc2oc(C)c(C(=O)OC(C)C)c2c1	?	16µM*	28	8%	7%
SMILES	DT40 TDP1 CPT	TDP1 cell noCPT	IL-1B inflam inh	HT1080 IDH1KD tx	HT1080NT lethal
CCc1ccccc1NC(=O)CCCN1C(=O)CCn2nc(-c3cn(C)c4ccccc34)cc21	-25%	-23%	.	.	.
CCOC(=O)c1ccc(-n2c(-c3ccco3)nc3ccccc3c2=O)cc1	12µM*	18µM*	10	15%	5%
COC(=O)C1C(=O)C2=C(CC1C)Nc1ccccc1NC2c1ccc(C)s1 (stereo unspecified)	-19%	?	2	23%	0%
COc1ccc(C(CCN2CCCC(C)C2)c2c(OC)cc(OC)c3c(-c4ccccc4)cc(=O)oc23)cc1 (stereo unspecified)	3.3µM*	2.9µM*	-26	?	?
CCN(CC)c1ncnc2c1ncn2[C@H]1CN(Cc2cccnc2)C[C@@H](CO)O1	-22%	-8%	-57*	2%	?
Cc1ccc(NC(=O)Cn2c(=O)n(Cc3nc(C)no3)c(=O)c3cc4c(cc32)OCO4)c(Cl)c1	7%	-12%	.	.	.
CCOc1ccc(C(=O)Nc2c(C(=O)N3CCN(c4ccccc4F)CC3)oc3ccccc23)cc1	?	-18%	.	.	.
CS(=O)(=O)c1ncc(Cl)c(C(=O)Nc2ccc3ccccc3c2)n1	1µM*	0.65µM*	-99*	2.9µM*	9.2µM*
O=C1OCCC1Sc1nnc(-c2cccnc2)n1-c1ccccc1F (stereo unspecified)	2%	-2%	-5	6%	8%
COC(=O)c1ccccc1NC(=O)CCCn1nc([N+](=O)[O-])c(Br)c1C	15µM*	-20%	21	1%	-4%
O=C(NCCc1ccccc1)c1ccc(-c2ccc(F)c(F)c2)c2ccoc12	16µM*	4.1µM*	0	9%	-8%
COc1ccc(NC(=O)c2[nH]c(C)c(C(C)=O)c2C)cc1Cl	2.1µM*	?	-8	-15%	-16%
CCCCS(=O)(=O)c1sc2nc3c(cc2c1N)CCCC3	12µM*	23µM*	-15	-16%	-21%
Cc1ccc(SCCC(=O)NNC(=O)c2ccccc2F)cc1	1%	-29%	32	5%	6%
Fc1ccc(NC(=S)N2CCN(c3cccc(C(F)(F)F)c3)CC2)cc1	21µM*	13µM*	8	-14%	-3%
COc1ccc(N(C(=O)c2ccncc2)S(=O)(=O)c2ccc(Cl)cc2)cc1	-7%	-22%	5	-7%	0%
COc1ccc(Cl)cc1/C=C1/C(=O)ON=C1C	?	?	-9	3%	-8%
CC(C)=CC/C=C1\CCC(C(=O)O)C(C(=O)O)C1 (stereo unspecified)	?	0.029µM*	28	16%	21%

Screening results as filed in PubChem BioAssay.
